The values below come from ChEMBL document CHEMBL1961873, “Compounds: GSK PKIS; Assays: Nanosyn kinase panel” (2012).

The target of experiment [1] is T1, Aurora kinase A (Homo sapiens) (UniProt O14965).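 Also: values are mean percent inhibition.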
T1 sequence (whole entry): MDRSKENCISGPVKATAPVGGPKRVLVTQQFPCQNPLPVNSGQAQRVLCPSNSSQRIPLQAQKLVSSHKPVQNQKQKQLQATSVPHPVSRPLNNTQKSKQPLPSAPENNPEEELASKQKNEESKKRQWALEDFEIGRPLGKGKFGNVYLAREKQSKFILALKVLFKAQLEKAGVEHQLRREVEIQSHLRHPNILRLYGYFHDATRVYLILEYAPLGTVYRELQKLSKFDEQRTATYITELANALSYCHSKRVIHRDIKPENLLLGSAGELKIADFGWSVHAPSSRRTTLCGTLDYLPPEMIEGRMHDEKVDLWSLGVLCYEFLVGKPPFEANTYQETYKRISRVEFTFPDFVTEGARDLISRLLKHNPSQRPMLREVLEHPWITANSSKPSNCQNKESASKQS
The conditions noted are these: at 1 µM.

The target in experiment [2] is Aurora kinase B (Homo sapiens) (UniProt Q96GD4). The conditions noted are these: at 0.1 µM.
Experiment [3] shares this target. Particulars: at 1 µM.
Experiment [4] deals with T2, Aurora kinase C (Homo sapiens) (UniProt Q9UQB9).
T2 sequence (whole entry): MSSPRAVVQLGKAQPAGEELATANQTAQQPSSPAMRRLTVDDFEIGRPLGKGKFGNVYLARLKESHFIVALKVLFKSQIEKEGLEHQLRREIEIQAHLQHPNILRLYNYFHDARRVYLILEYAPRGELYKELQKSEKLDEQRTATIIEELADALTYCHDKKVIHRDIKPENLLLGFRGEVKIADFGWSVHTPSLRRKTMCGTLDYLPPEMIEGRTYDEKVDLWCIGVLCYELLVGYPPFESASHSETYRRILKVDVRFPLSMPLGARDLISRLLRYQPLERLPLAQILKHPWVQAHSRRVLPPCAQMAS
Particulars: at 0.1 µM.

Experiment [5] addresses T2, Aurora kinase C (Homo sapiens). The conditions noted are these: at 1 µM.
The target of experiment [6] is Serine/threonine-protein kinase 10 (Homo sapiens) (UniProt O94804). Particulars: at 0.1 µM.
For experiment [7] the target is unchanged. The conditions noted are these: at 1 µM.
The target of experiment [8] is T3, Mitogen-activated protein kinase kinase kinase kinase 2 (Homo sapiens) (UniProt Q12851).
T3 sequence (whole entry): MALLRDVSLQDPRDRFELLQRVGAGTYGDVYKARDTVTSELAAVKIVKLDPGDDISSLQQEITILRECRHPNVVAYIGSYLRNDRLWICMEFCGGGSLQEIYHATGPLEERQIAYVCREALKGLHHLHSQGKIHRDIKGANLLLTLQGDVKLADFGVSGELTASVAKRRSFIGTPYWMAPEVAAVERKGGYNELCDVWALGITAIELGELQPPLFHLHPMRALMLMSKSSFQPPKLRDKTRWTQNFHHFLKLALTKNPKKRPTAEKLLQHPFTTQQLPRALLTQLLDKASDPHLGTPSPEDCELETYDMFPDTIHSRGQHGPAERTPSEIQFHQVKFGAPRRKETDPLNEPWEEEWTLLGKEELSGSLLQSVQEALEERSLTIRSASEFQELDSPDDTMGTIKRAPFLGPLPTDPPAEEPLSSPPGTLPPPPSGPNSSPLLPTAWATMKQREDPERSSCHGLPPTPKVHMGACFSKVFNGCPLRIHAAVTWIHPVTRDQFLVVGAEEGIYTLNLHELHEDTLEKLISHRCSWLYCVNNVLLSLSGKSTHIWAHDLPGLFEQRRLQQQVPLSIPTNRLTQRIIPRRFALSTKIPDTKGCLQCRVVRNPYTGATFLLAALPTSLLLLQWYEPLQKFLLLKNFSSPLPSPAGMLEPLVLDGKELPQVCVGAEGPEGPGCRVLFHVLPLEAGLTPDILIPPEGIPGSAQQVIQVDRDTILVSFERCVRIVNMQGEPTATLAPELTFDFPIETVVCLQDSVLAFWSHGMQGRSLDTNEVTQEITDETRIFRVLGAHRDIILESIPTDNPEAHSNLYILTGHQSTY
The conditions noted are these: at 0.1 µM.

Experiment [9] concerns the target T3, Mitogen-activated protein kinase kinase kinase kinase 2 (Homo sapiens). Particulars: at 1 µM.
In experiment [10] the target is Mitogen-activated protein kinase kinase kinase kinase 4 (Homo sapiens) (UniProt O95819). Particulars: at 0.1 µM.
The target is the same in experiment [11]. The conditions noted are these: at 1 µM.
Experiment [12] has as its target Dual specificity mitogen-activated protein kinase kinase 1 (Homo sapiens) (UniProt Q02750). Particulars: at 0.1 µM.
The target is the same in experiment [13]. Particulars: at 1 µM.
Experiment [14] has as its target Misshapen-like kinase 1 (Homo sapiens) (UniProt Q8N4C8). Particulars: at 0.1 µM.
For experiment [15] the target is unchanged. The conditions noted are these: at 1 µM.
The target in experiment [16] is T4, Serine/threonine-protein kinase 4 (Homo sapiens) (UniProt Q13043).
T4 sequence (whole entry): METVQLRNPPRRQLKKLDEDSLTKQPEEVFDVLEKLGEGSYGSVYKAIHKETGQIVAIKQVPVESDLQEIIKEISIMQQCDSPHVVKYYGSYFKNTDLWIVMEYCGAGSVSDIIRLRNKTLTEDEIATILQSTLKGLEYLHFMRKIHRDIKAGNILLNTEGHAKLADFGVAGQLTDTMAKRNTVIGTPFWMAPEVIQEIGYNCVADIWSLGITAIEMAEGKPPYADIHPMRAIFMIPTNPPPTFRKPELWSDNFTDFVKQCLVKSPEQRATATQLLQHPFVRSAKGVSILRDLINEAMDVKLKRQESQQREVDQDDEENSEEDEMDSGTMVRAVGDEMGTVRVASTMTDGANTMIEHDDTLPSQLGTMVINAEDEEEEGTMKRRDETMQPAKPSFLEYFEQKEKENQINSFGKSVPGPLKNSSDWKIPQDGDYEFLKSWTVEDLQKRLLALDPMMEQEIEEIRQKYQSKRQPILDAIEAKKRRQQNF
Particulars: at 0.1 µM.

Experiment [17] has as its target T4, Serine/threonine-protein kinase 4 (Homo sapiens). Particulars: at 1 µM.
Experiment [18] has as its target T5, Serine/threonine-protein kinase 3 (Homo sapiens) (UniProt Q13188).
T5 sequence (whole entry): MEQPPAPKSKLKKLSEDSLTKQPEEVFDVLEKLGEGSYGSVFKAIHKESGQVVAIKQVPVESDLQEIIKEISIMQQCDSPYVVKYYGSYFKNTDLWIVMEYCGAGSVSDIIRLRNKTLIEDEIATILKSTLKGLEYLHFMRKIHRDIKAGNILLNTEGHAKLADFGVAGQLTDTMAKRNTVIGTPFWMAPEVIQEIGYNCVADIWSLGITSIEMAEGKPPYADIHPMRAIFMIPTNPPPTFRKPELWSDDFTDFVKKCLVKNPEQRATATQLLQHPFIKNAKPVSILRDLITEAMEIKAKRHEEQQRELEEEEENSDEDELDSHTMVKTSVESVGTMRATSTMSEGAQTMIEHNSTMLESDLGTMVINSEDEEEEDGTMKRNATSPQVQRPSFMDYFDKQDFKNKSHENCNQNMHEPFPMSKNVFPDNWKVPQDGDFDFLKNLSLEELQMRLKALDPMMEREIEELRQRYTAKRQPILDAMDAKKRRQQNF
The conditions noted are these: at 0.1 µM.

Experiment [19] has as its target T5, Serine/threonine-protein kinase 3 (Homo sapiens). The conditions noted are these: at 1 µM.
The target in experiment [20] is Serine/threonine-protein kinase 26 (Homo sapiens) (UniProt Q9P289). The conditions noted are these: at 0.1 µM.

Several values for one entry are separate records, joined by “and”; a condition that tells them apart may be missing. Equal values may be shown once.

Chain of Aurora kinase B (Homo sapiens) (Q96GD4 whole entry): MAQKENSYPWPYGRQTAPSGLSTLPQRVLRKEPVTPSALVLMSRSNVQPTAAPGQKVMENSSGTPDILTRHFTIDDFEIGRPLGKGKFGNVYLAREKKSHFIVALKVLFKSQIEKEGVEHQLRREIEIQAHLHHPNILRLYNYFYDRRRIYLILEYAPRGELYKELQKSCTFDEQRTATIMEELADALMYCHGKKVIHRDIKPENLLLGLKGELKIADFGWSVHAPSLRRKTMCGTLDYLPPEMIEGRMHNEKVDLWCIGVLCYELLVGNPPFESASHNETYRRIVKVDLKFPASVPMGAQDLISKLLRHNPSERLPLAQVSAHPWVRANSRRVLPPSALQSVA
Chain of Serine/threonine-protein kinase 10 (Homo sapiens) (O94804 whole entry, looked up): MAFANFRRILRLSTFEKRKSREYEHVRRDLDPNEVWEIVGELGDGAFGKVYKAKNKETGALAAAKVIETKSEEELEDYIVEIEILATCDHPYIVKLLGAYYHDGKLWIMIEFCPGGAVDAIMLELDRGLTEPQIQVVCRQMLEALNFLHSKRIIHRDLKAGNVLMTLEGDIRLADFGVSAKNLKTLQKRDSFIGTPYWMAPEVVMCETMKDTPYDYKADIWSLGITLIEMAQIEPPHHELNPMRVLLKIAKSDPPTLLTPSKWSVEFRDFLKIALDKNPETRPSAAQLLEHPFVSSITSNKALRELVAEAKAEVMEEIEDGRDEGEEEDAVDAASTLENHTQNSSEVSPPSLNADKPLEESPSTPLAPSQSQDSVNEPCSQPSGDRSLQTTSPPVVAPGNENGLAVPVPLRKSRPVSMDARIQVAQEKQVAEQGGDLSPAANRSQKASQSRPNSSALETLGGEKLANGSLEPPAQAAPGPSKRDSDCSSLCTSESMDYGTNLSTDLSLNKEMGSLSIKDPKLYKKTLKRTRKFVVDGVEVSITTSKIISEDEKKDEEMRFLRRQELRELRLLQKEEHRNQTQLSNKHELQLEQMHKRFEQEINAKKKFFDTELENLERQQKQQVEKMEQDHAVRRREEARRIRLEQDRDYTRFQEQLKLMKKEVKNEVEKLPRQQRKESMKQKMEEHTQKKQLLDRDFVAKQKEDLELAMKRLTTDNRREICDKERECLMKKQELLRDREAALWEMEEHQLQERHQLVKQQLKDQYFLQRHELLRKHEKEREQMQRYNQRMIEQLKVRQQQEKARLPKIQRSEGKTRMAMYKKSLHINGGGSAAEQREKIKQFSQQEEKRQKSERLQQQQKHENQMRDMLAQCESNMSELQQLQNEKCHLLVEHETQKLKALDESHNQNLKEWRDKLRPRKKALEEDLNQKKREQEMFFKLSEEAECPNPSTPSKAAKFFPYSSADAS
Chain of Dual specificity mitogen-activated protein kinase kinase 1 (Homo sapiens) (Q02750 whole entry): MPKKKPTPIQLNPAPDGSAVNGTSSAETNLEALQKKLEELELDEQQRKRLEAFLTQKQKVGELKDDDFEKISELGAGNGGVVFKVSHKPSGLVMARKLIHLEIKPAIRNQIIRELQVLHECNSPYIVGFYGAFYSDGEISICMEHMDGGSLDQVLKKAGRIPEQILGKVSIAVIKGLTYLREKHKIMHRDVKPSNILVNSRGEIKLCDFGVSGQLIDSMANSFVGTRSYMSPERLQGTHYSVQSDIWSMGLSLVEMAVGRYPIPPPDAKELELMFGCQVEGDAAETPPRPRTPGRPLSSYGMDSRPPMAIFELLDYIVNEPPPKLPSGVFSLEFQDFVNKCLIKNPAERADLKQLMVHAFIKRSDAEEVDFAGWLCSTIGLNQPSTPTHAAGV
Chain of Misshapen-like kinase 1 (Homo sapiens) (Q8N4C8 whole entry, looked up): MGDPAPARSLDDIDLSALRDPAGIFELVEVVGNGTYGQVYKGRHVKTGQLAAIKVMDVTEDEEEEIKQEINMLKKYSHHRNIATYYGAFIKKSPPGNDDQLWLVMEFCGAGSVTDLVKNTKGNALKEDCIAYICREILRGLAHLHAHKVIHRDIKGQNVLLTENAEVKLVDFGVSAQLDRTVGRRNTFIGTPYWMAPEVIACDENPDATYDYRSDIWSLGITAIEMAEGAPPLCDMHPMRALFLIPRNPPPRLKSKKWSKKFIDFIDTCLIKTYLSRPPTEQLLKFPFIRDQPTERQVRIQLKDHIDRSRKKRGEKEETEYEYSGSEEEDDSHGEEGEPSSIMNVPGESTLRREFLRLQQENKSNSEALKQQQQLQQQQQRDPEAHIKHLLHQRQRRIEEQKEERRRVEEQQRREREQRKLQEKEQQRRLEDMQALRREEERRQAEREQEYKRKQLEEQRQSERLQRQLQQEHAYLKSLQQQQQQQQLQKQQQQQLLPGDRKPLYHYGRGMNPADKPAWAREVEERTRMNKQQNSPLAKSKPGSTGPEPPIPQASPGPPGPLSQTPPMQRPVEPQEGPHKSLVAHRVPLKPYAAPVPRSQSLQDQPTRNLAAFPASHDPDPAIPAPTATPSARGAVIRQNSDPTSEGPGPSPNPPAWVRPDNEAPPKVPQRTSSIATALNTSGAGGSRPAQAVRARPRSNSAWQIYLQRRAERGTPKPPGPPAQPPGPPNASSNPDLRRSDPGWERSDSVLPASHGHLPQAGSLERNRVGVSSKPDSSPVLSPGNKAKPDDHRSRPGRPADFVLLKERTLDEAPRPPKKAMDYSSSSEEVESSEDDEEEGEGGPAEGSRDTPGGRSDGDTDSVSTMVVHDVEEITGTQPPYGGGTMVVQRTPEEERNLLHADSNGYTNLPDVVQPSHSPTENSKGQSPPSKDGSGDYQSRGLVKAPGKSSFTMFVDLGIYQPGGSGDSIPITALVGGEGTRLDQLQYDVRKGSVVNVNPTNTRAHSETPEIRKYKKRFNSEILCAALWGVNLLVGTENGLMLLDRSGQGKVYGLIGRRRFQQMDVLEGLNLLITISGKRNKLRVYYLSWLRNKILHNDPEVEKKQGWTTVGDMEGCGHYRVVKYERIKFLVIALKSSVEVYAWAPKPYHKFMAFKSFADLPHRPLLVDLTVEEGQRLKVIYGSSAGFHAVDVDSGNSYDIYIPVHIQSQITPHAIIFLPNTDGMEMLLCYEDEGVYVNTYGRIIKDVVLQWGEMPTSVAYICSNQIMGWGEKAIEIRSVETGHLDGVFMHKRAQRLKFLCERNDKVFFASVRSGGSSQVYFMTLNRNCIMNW
Chain of Serine/threonine-protein kinase 26 (Homo sapiens) (Q9P289 2-416 limits assumed): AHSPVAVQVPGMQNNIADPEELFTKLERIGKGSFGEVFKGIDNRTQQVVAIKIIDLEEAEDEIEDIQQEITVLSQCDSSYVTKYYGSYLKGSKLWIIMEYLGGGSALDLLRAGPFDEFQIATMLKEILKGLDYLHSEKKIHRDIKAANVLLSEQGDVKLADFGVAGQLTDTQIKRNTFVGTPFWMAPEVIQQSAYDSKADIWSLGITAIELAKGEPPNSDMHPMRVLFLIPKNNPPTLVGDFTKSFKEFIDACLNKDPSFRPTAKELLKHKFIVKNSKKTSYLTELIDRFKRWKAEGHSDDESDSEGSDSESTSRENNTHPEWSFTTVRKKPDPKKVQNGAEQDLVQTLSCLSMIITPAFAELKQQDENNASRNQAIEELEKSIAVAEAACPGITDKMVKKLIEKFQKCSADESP
Chain of Mitogen-activated protein kinase kinase kinase kinase 4 (Homo sapiens) (O95819 2-1239 limits assumed): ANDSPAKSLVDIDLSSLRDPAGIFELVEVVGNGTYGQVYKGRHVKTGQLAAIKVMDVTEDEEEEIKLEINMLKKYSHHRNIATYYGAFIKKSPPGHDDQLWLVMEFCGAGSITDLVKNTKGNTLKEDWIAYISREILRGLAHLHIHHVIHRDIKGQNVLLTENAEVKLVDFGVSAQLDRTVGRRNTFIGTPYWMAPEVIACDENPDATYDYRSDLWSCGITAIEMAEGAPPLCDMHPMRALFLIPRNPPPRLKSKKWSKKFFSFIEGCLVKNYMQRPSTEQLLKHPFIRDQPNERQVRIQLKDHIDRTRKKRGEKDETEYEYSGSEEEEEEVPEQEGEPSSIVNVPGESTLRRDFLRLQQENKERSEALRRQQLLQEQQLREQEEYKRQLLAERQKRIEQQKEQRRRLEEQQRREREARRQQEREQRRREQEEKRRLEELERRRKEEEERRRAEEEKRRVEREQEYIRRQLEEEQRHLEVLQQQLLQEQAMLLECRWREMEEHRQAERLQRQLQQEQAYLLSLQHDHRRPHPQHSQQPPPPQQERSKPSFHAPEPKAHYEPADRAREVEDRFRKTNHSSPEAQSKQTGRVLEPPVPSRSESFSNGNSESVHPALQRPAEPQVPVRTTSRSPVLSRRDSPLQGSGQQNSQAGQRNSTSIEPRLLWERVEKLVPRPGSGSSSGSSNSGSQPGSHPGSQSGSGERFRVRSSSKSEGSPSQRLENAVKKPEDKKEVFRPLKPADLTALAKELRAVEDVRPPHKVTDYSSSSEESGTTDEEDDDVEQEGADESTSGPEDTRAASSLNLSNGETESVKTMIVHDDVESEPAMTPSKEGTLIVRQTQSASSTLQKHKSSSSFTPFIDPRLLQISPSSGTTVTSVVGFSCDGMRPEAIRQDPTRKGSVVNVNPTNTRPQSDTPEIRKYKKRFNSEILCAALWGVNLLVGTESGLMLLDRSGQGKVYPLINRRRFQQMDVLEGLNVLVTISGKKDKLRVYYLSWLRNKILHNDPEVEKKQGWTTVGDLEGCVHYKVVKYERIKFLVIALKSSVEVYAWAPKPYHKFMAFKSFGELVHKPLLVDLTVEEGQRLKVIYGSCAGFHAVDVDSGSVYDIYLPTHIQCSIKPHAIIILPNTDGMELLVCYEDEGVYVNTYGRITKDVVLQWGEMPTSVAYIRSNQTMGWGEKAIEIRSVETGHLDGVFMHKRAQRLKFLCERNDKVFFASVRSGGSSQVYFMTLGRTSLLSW

Broadly, the inhibition is the drop in the measured response relative to a control, in per cent. Turning to `COc1cc(N2CCN(C(C)C)CC2)ccc1Nc1nc(Nc2cccc(F)c2C(=O)O)c2cc[nH]c2n1`, the inhibition in experiment [1] is 6.46%; in experiment [2], 4.82%; in [3] it was 5.02%; in [4], 0.7%; in experiment [5], -0.44%; in experiment [6] it was 5.69%. Also, the inhibition in experiment [7] was determined as 9.11%; in experiment [8], 0.91%; in experiment [9] it was 3.18%; in experiment [10], 7.43%; in experiment [11], 10.1%; in experiment [12], 4.86%. The inhibition came out at 2.88% in experiment [13]; 4.85% in experiment [14]; 9.35% in experiment [15]; 5.23% in experiment [16]; 9.21% in experiment [17]; 5.03% in [18]. Besides, the inhibition is 9.11% in experiment [19] and -0.64% in [20].

Consider `CCS(=O)(=O)c1ccc(OC)c(Nc2ncc(-c3cccc(C(C)=O)c3)o2)c1`, for which the inhibition in [1] was 15.3%; in [2], 3.08%; in [3] it was 6.28%; in experiment [4] it was 4.6%; in experiment [5], -0.45%; in experiment [6], 6.16%. Also, the inhibition in [7] is 9.95%; in experiment [8] it was -0.26%; in experiment [9], 3.22%; in [10] it was 3.37%; in [11] it was 10.2%; in experiment [12], 3.55%. The inhibition in experiment [13] was found to be 2.6%; in experiment [14], 3.09%; in experiment [15] it was 8.97%; in experiment [16] it was 7.14%; in [17], 13.3%; in experiment [18], 7.18%. The inhibition in experiment [19] was 12.6%; in [20], -0.19%.

For `N#Cc1ccc2c(-c3ccnc(NC4CC4)n3)c(-c3ccc(F)cc3)nn2c1`, the inhibition is 0.56% in experiment [1]; 0.7% in [2]; -0.38% in [3]; 0.81% in experiment [4]; 5.38% in [5]; 2.63% in experiment [6]. Besides, the inhibition was 4.13% in experiment [7]; 0.19% in experiment [8]; 2.06% in [9]; 5.83% in experiment [10]; 46% in experiment [11]; 0.85% in experiment [12]. Also, the inhibition in experiment [13] is 3.35%; in experiment [14], 6%; in experiment [15] it was 30.2%; in [16], 0.26%; in [17] it was 1.31%; in experiment [18] it was 1.49%. For the same compound, the results for the inhibition in [19] and in experiment [20] were 1.55% and -1.26%, respectively.

Turning to `Nc1nonc1-c1nc2cnccc2n1C1CC1`, the inhibition is 10.7% and -0.07% in experiment [1]; 5.82% and -0.78% in [2]; 11.3% and 1.86% in [3]; 4.22% and -3.73% in [4]; 11.6% and -0.49% in experiment [5]; 7.02% and 3.14% in [6]. Moreover, the inhibition in [7] was 15.1% and 14.1%; in experiment [8], 3.53% and 3.38%; in experiment [9], 14.3% and 12.8%; in [10], 11.1% and 7.77%; in experiment [11] it was 39.8% and 40%; in experiment [12] it was 3% and 3.58%. The inhibition in experiment [13] was 6.15% and 7.11%; in [14] it was 9.13% and 8.38%; in experiment [15] it was 30.2% and 28.1%; in experiment [16] it was 6.61% and 2.32%; in experiment [17] it was 23.1% and 15.3%; in experiment [18], 6.77% and 2.58%. Further, the inhibition in experiment [19] was 17.9% and 12.6%; in [20] it was -0.67% and -1.23%.

Turning to `COC(=O)Nc1nc2cc(Oc3ccc(NC(=O)Nc4ccccc4)cc3)ccc2[nH]1`, the inhibition in experiment [1] amounted to 3.53%; in [2], 11.9%; in experiment [3], 24.9%; in experiment [4], 28.9%; in experiment [5] it was 42.6%; in experiment [6] it was 9.63%. Further, the inhibition in experiment [7] stood at 14.7%; in [8], 1.5%; in [9] it was 0.87%; in [10], 3.39%; in experiment [11], 12.9%; in [12] it was 3.88%. Moreover, the inhibition in [13] worked out at 2.45%; in experiment [14] it was 5.15%; in experiment [15] it was 11.3%; in experiment [16], 3.7%; in experiment [17], 4.62%; in experiment [18] it was 5.39%. The results for the inhibition in [19] and in experiment [20] were 6.48% and -0.23%, respectively.

In the case of `COc1cc(Nc2ncc(-c3ccccc3)o2)cc(OC)c1`, the inhibition in experiment [1] is 30.3%; in experiment [2] it was 5%; in [3] it was 19.7%; in experiment [4] it was 3.27%; in [5] it was 29.6%; in [6] it was 8.54%. For the same compound, the inhibition amounted to 12.9% in experiment [7]; 0.95% in [8]; 7.2% in experiment [9]; 7.08% in [10]; 18.8% in experiment [11]; 4.41% in [12]. Moreover, the inhibition in experiment [13] came to 3.91%; in experiment [14], 8.63%; in [15] it was 19.5%; in experiment [16], 3.72%; in experiment [17], 6.2%; in [18] it was 6.11%. Further, the results for the inhibition in [19] and in [20] were 6.9% and -1.04%, respectively.

On to `CS(=O)(=O)CCNCc1ccc(-c2ccc3ncnc(Nc4ccc(OCc5ccccc5)cc4)c3c2)o1`, for which the inhibition in experiment [1] was determined as 7.7%; in experiment [2] it was 4.74%; in [3] it was 10%; in [4], 2.17%; in experiment [5], 7.65%; in [6] it was 5.66%. Besides, the inhibition in experiment [7] came out at 7.82%; in experiment [8] it was 0.28%; in experiment [9], 1.58%; in experiment [10], 3.5%; in [11], 6.76%; in [12] it was 2.75%. The inhibition is 2.72% in experiment [13]; 5.38% in [14]; 5.67% in experiment [15]; 3.24% in experiment [16]; 3.52% in [17]; 5.36% in experiment [18]. The figures for the inhibition in experiment [19] and in experiment [20] were 3.74% and 0.02%, respectively.
